From PubChem
Vaccinia mCherry = inhibitors of vaccinia virus infection (mCherry reporter signal); AID 720579; Potency, µM (highest dose often 36.5 µM), inactives show at the top dose activity change, negative = inhibition, actives largely listed as inhibitors; Vaccinia virus mCherry reporter infection, fluorescence; hit rate 0.63% among 310,000; calls by dose curve; tested in A549 cells; note: potency is the fitted concentration of half-maximal effect; nearly all actives have a fitted effect of over 35% in size
HCV inh = inhibitors of hepatitis C virus infection; Huh7.5.1 HCVcc-Cre infection, luciferase reporter, 44 h; Potency, µM (highest dose often 41.8 µM), for the others: at the top dose activity change, negative = inhibition, most hits filed as inhibitors; hit rate 3.4% among 340,000; active = well fitted inhibition curve with a large enough effect; inconclusive = small, poorly fitted or top-dose-only effect, or another doubt; inactive = no such curve, though single readings can be large or run the other way; note: potency is the fitted concentration of half-maximal effect
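Reporter virus HCVcc-Cre (~0.5 moi) infects cells exposed to compound; seeding density 1,000 cells/well with 4 h settling beforehand. Luminescence, 15 sec read, taken 44 h post-infection following a 15 min RT substrate incubation.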
HCMV antiviral = human cytomegalovirus inhibition. hit rate 4.5% among 410,000. AID 1259415. HFF cells, HCMV-luciferase reporter, 72 h; hits give low values. activity change, negative = inhibition, % at 57.5 µM; in the data active = activity change below about -60%; inconclusive = no clear call, values can overlap the other calls; inactive = above about -39%
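Inhibition of viral replication was scored as loss of reporter luminescence in HFFs infected with HCMV-luciferase (MOI 1 PFU/cell) for 72 h; compounds tested at 2 doses, normalized to buffer and Salinomycin controls.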
Vaccinia Venus = inhibitors of vaccinia virus (Venus reporter); Vaccinia virus Venus reporter expression, fluorescence; Potency, µM (highest dose often 36.5 µM), for inactives: at the top dose activity change, negative = inhibition, hits mostly inhibitors; hit rate 0.46% among 330,000; AID 720580; calls by dose curve; tested in A549 cells; note: potency is the fitted concentration of half-maximal effect; nearly all actives have a fitted effect of over 30% in size
FMDV inh = antivirals against foot and mouth disease virus; FMDV antiviral cell-based qHTS; Potency, µM (series often up to 57.9 µM), without a hit: at the top dose activity change, negative = inhibition, actives largely listed as inhibitors; hit rate 1.2% among 410,000; AID 1159524; calls by dose curve; tested in HEK293T cells; note: read-out not given here; potency is the fitted concentration of half-maximal effect; nearly all actives have a fitted effect of over 45% in size
* hit, by the source's call; [ ] = another dose, or the depositor's remark. This is a sample that favours compounds with a hit; in the whole collection about 7.3% have one here. % is set by controls: 0 for no effect and ±100 for the full control effect.

Results for CCc1nnc(NS(=O)(=O)c2ccc(NC(=O)c3ccccc3C)cc2)s1 ?
HCV inh: 14%; HCMV antiviral: inconclusive; FMDV inh: -6%

How did Cc1ccc(-n2nc3c(N4CCC(C(=O)NCc5ccc(C)o5)CC4)nnc(C)c3c2C)cc1 do in these assays?
HCV inh: inconclusive; HCMV antiviral: -67*; FMDV inh: -18%

How did CC1=NOC(=O)/C1=C\c1ccc(-c2cccc(Cl)c2)o1 do in these assays?
Vaccinia mCherry: inconclusive; HCV inh: inconclusive; Vaccinia Venus: -40%; FMDV inh: 40µM*

What do the screens show for `O=C(C1CCCN(S(=O)(=O)c2ccc(Br)s2)C1)N1CCCCCC1` (configuration not stated)?
HCV inh: inconclusive; HCMV antiviral: -17; Vaccinia Venus: -26%; FMDV inh: inconclusive

What do the screens show for `Cc1ccc(S(=O)(=O)NC(CC(C)C)C(=O)N2CCN(C/C=C/c3ccccc3)CC2)cc1` (configuration not stated)?
HCV inh: 11µM*; HCMV antiviral: inconclusive; FMDV inh: -24%

How did S=C(c1c[nH]c2ccc(Br)cc12)N1CCOCC1 do in these assays?
HCV inh: -1%; HCMV antiviral: -72*; FMDV inh: 0%

What do the screens show for `COc1cc(/C=C/c2ccc3cccc(O)c3n2)ccc1O`?
Vaccinia mCherry: inconclusive; HCV inh: 11µM*; HCMV antiviral: 86; Vaccinia Venus: inconclusive; FMDV inh: -23%

How did C=C1NN(Cc2ccccc2)C(=O)N1c1ccc(OC)cc1 do in these assays?
Vaccinia mCherry: 44%; Vaccinia Venus: -9%

Results for CCCCNC(=O)C(NC(=O)c1ccccc1)C(=O)c1ccccc1 (configuration not stated) ?
Vaccinia mCherry: -9%; HCMV antiviral: -6; Vaccinia Venus: -16%; FMDV inh: 1%

What do the screens show for `O=C(c1ccc(S(=O)(=O)Cc2ccccc2Cl)c([N+](=O)[O-])c1)N1CCN(c2ccccn2)CC1`?
Vaccinia mCherry: inconclusive; HCV inh: inconclusive; HCMV antiviral: -97*; Vaccinia Venus: -21%; FMDV inh: 16µM*

What do the screens show for `CCOc1ccc(C(=O)O/N=C(\N)c2ccccn2)cc1`?
HCV inh: -4%; HCMV antiviral: -91*; FMDV inh: 10µM*

How did C=C(c1ccc2nc(NC(=O)OC)[nH]c2c1)c1cccs1 do in these assays?
Vaccinia mCherry: inconclusive; HCV inh: inconclusive; HCMV antiviral: -88*; Vaccinia Venus: inconclusive; FMDV inh: 12%

How did CCOC(=O)c1ccc(N2C(=O)c3n[nH]c(C)c3C2c2ccc(OC)cc2OC)cc1 (configuration not stated) do in these assays?
HCV inh: 4%; HCMV antiviral: 22; FMDV inh: inconclusive

What do the screens show for `COc1ccc(CNC(=O)CCc2c(C)c3cc4c(C)c(C)oc4cc3oc2=O)cc1OC`?
Vaccinia mCherry: -17%; HCMV antiviral: -4; Vaccinia Venus: -18%; FMDV inh: 16%

Results for O=C(C1CCCN(c2ncnc3c2nc2n3CCCCC2)C1)N1CCN(c2ccccc2)CC1 (configuration not stated) ?
HCV inh: inconclusive; HCMV antiviral: -62*; FMDV inh: inconclusive

Results for COc1ccc(-n2nc(C(=O)Nc3ccc(Br)cc3C)c3c4ccccc4n(C)c3c2=O)cc1 ?
Vaccinia mCherry: -11%; HCMV antiviral: 15; Vaccinia Venus: 6%; FMDV inh: -15%

What do the screens show for `Cc1cc(C)cc(-n2cnc3cc(C(=O)NC4CCCCCC4)ccc32)c1`?
Vaccinia mCherry: inactive; HCMV antiviral: 52; Vaccinia Venus: -15%; FMDV inh: 15%

How did COC(=O)c1ccc(NC(=O)CC2Nc3cc(C)c(C)cc3NC2=O)cc1 (configuration not stated) do in these assays?
Vaccinia mCherry: -17%[7.34 µM]; HCMV antiviral: -99*; Vaccinia Venus: -17%[7.34 µM]; FMDV inh: inconclusive

How did COc1ccc(OC)c(-c2nnc3n2N=C(c2ccc(OC)c(OC4CCCC4)c2)CS3)c1 do in these assays?
HCMV antiviral: -88*; FMDV inh: inconclusive

How did CCc1ccn2cc(-c3cc(-c4ccccc4)no3)nc2c1 do in these assays?
HCV inh: 10µM*; HCMV antiviral: -95*; FMDV inh: 3.2µM*

What do the screens show for `COc1ccc2nc(SCC(=O)N3CC(=O)Nc4ccccc43)c(C#N)cc2c1`?
Vaccinia mCherry: inconclusive; HCV inh: inconclusive; HCMV antiviral: -100*; Vaccinia Venus: inconclusive; FMDV inh: -20%

Results for CCCC(=O)NC(C)c1nc2ccccc2n1CC (configuration not stated) ?
Vaccinia mCherry: -9%; HCV inh: 8%; HCMV antiviral: -3; Vaccinia Venus: 5%; FMDV inh: -8%

What do the screens show for `C#CCOCCOCCOCCNc1nc(N2CCN(C(=O)CCCCCCCCCCNC(=O)[C@H](CCCCN)n3cc(CCO)nn3)CC2)nc(N2CCN(C(=O)CCCCCCCCCCNC(=O)[C@H](CCCN=C(N)N)n3cc(C[C@@H](C)CC)nn3)CC2)n1`?
Vaccinia mCherry: inconclusive; HCV inh: inconclusive; Vaccinia Venus: 10µM*; FMDV inh: inconclusive

How did COc1ccccc1C(=O)N(Cc1cc2cccc(C)c2nc1N1CCC(O)CC1)C1CC1 do in these assays?
Vaccinia mCherry: -14%; Vaccinia Venus: 5%; FMDV inh: -7%

How did COc1ccc([N+](=O)[O-])cc1NCc1ccccc1 do in these assays?
Vaccinia mCherry: inconclusive; HCV inh: 6.3µM*; HCMV antiviral: -33; Vaccinia Venus: -19%; FMDV inh: -24%

How did Cc1cccc(-n2c3nc(=O)[nH]c(=O)c-3cc3cc([N+](=O)[O-])ccc32)c1 do in these assays?
Vaccinia mCherry: inconclusive; HCV inh: 6%; HCMV antiviral: -66*; Vaccinia Venus: inconclusive; FMDV inh: 35µM*

How did Cc1ccc(Cl)cc1N1CCN(C(=O)Cn2ncn3cccc3c2=O)CC1 do in these assays?
Vaccinia mCherry: -3%; HCV inh: -25%; HCMV antiviral: -76*; Vaccinia Venus: -7%; FMDV inh: inconclusive

Results for CC(=O)Oc1cccc(N2C(=O)c3cccc4c([N+](=O)[O-])ccc(c34)C2=O)c1 ?
HCV inh: inconclusive; HCMV antiviral: -94*; FMDV inh: -11%

What do the screens show for `Cc1ccccc1CN1[C@@H](C)[C@H](c2ccccc2)Oc2cccc(NCCc3ccccc3)c2S1(=O)=O`?
HCMV antiviral: -10

How did Cc1ccc(-c2nn(-c3ccccc3)cc2/C=N/NC(=O)c2ccncc2)o1 do in these assays?
Vaccinia mCherry: inactive; HCV inh: -20%; HCMV antiviral: inconclusive; Vaccinia Venus: -8%; FMDV inh: 5%

Results for O=[N+]([O-])c1ccccc1/C=N/Nc1nccnc1Cl ?
HCV inh: 6%; HCMV antiviral: 79; FMDV inh: 0%
